Inconclusive results are not listed. Values without a mark were called inactive. Activity calls are given as the source filed them. Calls come from the whole dose curve; as a rule, active = well fitted inhibition curve with a large enough effect; inconclusive = small, poorly fitted or top-dose-only effect; inactive = no such curve, though single readings can be large or run the other way. *1 amine or outer side, *2 acyl side, *3 side chain or, on linkers, in order; H or OH if unused. Where a SMILES comes first, the peptide text is derived from it. [ ]: non-standard residue; d: D form. X4 = CC(C)=CCc1cc(C(O)C(N[*:1])C(=O)[*:2])ccc1O
Experiment: Primary qHTS for inhibitors of nuclear receptor binding SET domain protein 2 (NSD2) in an RCH-ACV wild type WT cells (2C) (AID 1645877); note: nearly all actives have a fitted effect of over 70% in size
Conditions: RCH-ACV (leukaemia line) NSD2 WT (2C) viability, CellTiter-Glo, 72 h; series mostly up to 44.9 µM; activity change, negative = cell killing: at the top concentration
% is set by controls: 0 for no effect and ±100 for the full control effect; potency is the fitted concentration of half-maximal effect.

| Compound | outcome | activity change, negative = cell killing | Potency |
| --- | --- | --- | --- |
| COC1=CC(=O)CC(C)C12Oc1cc(OC)cc(O)c1C2=O (centres undefined) | inactive | – | – |
| C[C@@H]1C(=O)O[C@H]2C[C@]34[C@H]5C[C@@H](C(C)(C)C)[C@]36[C@@H](OC(=O)[C@H]6O)O[C@]4(C(=O)O5)[C@]21O | – | -21.2% [at 17.3 µM] | – |
| CC1(C)C[C@H](O)C[C@@]2(C)OC(=O)C=C12 | – | -11% [at 91.9 µM] | – |
| CC(C)CC1NC(=O)C(C)NC(=O)C(CC(C)C)OC(=O)CCCNC1=O (centres undefined) | inactive | – | – |
| C[C@@H]1C[C@@H](O)[C@@]23CO[C@@H](O)[C@@H]2CCC[C@@H]3[C@@]12C[C@@H](c1ccoc1)OC2=O | – | -3.48% | – |
| COc1ccc(-c2c(-c3cc(C(=O)O)ccn3)ncn2C)cc1 | inactive | – | – |
| CC1OC(OCC2OC(OC3CCC4(C)C(CCC5(C)C4CC=C4C6CC(C)(C)CCC6(C(=O)OC6OC(CO)C(O)C(O)C6O)CCC45C)C3(C)CO)C(O)C(O)C2O)C(O)C(O)C1O (centres undefined) | – | -0.623% [at 9.23 µM] | – |
| C=C(C(=O)OC)C1C(O)CC2(C)C(O)CCC(=O)C2C1O (centres undefined) | – | -8.32% | – |
| CC(=O)O[C@@H]1C[C@@H](OC(C)=O)C(C)(C)/C=C/[C@H](C)[C@H](OC(C)=O)[C@@]2(O)C[C@H](C)[C@H](OC(=O)c3ccccc3)[C@@H]2/C=C/1C | – | -13.9% [at 17.3 µM] | – |
| C[C@]12C=C[C@@]3(CCC4[C@](C)(CO)CCC[C@@]4(C)C3CC1)C2 (some centres undefined) | – | -6.14% | – |
| CC(=O)CC1CCC(C(C)C(=O)OCC(O)CO)O1 (centres undefined) | – | -18% | – |
| CCCOC(c1cc2nccc(C(=O)O)c2[nH]1)c1ccccc1Cl (centres undefined) | – | 2.56% | – |
| COC(=O)C(C)C1CCC2(C)C(=O)C=CC(C)(O)C2C1O (centres undefined) | – | -4.12% | – |
| COc1cc2c(cc1OC)[C@@H]1[C@H](O)[C@@H](OC)C=C3CCN(C2)[C@H]31 | – | – | 4500 nM (active) |
| CC(C)=CCc1cc(C(O)C2NC(=O)CNC(=O)C(Cc3c[nH]c4ccccc34)NC(=O)C3CCCN3C(=O)CNC(=O)C(C(C)C)NC(=O)CNC2=O)ccc1O (centres undefined) (cyclo(G[X4]GVGPW); configuration not given here) | – | -18.5% [at 9.23 µM] | – |
| N#Cc1ccc(C(=O)N2CCC3(CC2)N=C(N)c2c(F)ccc(F)c2N3)cn1 | – | -27.8% | – |
| C[C@@H]1O[C@@H](O[C@H]2[C@H](O)[C@@H](C(=O)O)O[C@@H](O[C@H]3CC[C@@]4(C)C(CC[C@]5(C)C4CC=C4C6CC(C)(C)CC[C@]6(C(=O)O)CC[C@]45C)C3(C)C)[C@@H]2O[C@@H]2OC[C@@H](O)[C@H](O)[C@H]2O)[C@H](O)[C@H](O)[C@H]1O (some centres undefined) | inactive [at 9.23 µM] | – | – |
| OC[C@H]1O[C@@H](OCCc2ccc(O)cc2)[C@H](O[C@@H]2OC[C@](O)(CO)[C@H]2O)[C@@H](O)[C@@H]1O | inactive [at 17.3 µM] | – | – |
| Cc1cccc(Oc2cnc(=O)[nH]c2)c1 | inactive | – | – |
| O=C(Nc1c(-c2cccs2)nc2ccccn12)c1ccc(Cl)cc1 | – | -6.62% | – |

| Compound | outcome | activity change, negative = cell killing | Potency |
| --- | --- | --- | --- |
| CC1(C)CCC[C@@]2(C)C1[C@H](OC(=O)/C=C/C=C/C(=O)O)C=C1COC(=O)[C@@]12O (some centres undefined) | inactive | – | – |
| O=C1CCC=CC1(O)C(=O)OCc1ccccc1O[C@@H]1O[C@H](CO)[C@@H](O)[C@H](O)[C@H]1O (some centres undefined) | – | – | 5020 nM (active) |
| C=C[C@H]1C(O[C@@H]2O[C@H](CO)[C@@H](O)[C@H](O)[C@H]2O)OC=C2C(=O)N3CCc4c([nH]c5ccccc45)[C@H]3C[C@H]21 (some centres undefined) | – | 3.09% [at 17.3 µM] | – |
| COc1cc(/C=C/C=O)cc(OC)c1O[C@@H]1O[C@H](CO)[C@@H](O)[C@H](O)[C@H]1O | – | -6.88% | – |
| N=c1nc2n(cc1F)C1OC(CO)C(O)C1O2 (centres undefined) | – | – | 18.3 nM (active) |
| CC(=O)O[C@@](C)(C(=O)/C=C/C(C)(C)O)[C@H]1[C@H](O)C[C@@]2(C)[C@@H]3CC=C4[C@@H](C=C(O)C(=O)C4(C)C)[C@]3(C)C(=O)C[C@]12C | – | – | 282 nM (active) |
| COc1cc2c(cc1O)[C@H](c1ccc(O[C@@H]3O[C@H](CO)[C@@H](O)[C@H](O)[C@H]3O)c(OC)c1)[C@@H](CO)[C@](O)(CO)C2 | inactive [at 17.3 µM] | – | – |
| C/C=C(\C)C(=O)OCC1OC(OC2OC(COC(=O)/C(C)=C/C)C(OC3OC(CO)C(OC(=O)/C(C)=C/C)C(OC(=O)/C(C)=C/C)C3O)C(O)C2O)C(O)C(O)C1OC1OC(CO)C(OC(=O)/C(C)=C/C)C(OC(=O)/C(C)=C/C)C1O (centres undefined) | – | -15.3% [at 9.23 µM] | – |
| O=[N+]([O-])c1cccc2[nH]c(CNc3nc(N4CCOCC4)nc4c3ncn4-c3ccsc3)nc12 | – | – | 64.9 nM (active) |
| CCCCOC(=O)NC(=O)C1c2ccccc2Oc2ccccc21 | inactive | – | – |
| CC(=O)OC1C(=O)C2(C)C(O)CC3OCC3(OC(C)=O)C2C(OC(=O)c2ccccc2)C2(O)CC(OC(=O)C(O)C(NC(=O)c3ccccc3)c3ccccc3)C(C)=C1C2(C)C (centres undefined) | – | – | 6.5 nM (active) |
| O=C1CC2(CCCC2)[C@H](O)C(=O)N1CCCCN1CCN(c2ncccn2)CC1 | – | -11.9% | – |
| C[C@@H]1C[C@@H]([C@@H](O)C(C)(C)O)O[C@H]2C[C@@]3(C)C(=C12)C[C@H](O)[C@H]1[C@@]2(C)CCC(=O)C(C)(C)C2CC[C@@]13C (some centres undefined) | – | -15.3% [at 17.3 µM] | – |
| C=CC(C)(C)c1[nH]c2ccccc2c1C[C@@H]1NC(=O)[C@H](Cc2c[nH]c3ccccc23)NC1=O | – | -7.15% [at 17.3 µM] | – |
| Cc1c2cc(c(C(=O)O)c1C)OC1OC(C(O)C(O)C1O)C(O)C(O)C1OC(O2)C(O)C(O)C1O (centres undefined) | – | -9.51% [at 17.3 µM] | – |
| CC(C)C[C@H](CC(=O)NO)C(=O)N[C@H](C(=O)N[C@@H](C)C(=O)NCCN)C(C)(C)C | – | -8.71% [at 9.23 µM] | – |
| CC(Cc1cc2c(c(C(N)=O)c1)N(CCCO)CC2)NCCOc1ccccc1OCC(F)(F)F (centres undefined) | – | -22.5% | – |
| CC(C)=CCC/C(C)=C/CO[C@@H]1O[C@H](CO)[C@@H](OC(=O)/C=C/c2ccc(O)cc2)[C@H](O[C@@H]2O[C@@H](C)[C@H](O)[C@@H](O)[C@H]2O)[C@H]1O | – | -9.31% [at 17.3 µM] | – |
| C/C1=C\CC[C@H](C)CCO[C@@H]2O[C@H](CO[C@@H]3OC[C@](O)(COC1=O)[C@H]3O)[C@@H](O)[C@H](O)[C@H]2O | inactive [at 17.3 µM] | – | – |
